Source: PubChem BioAssay AID624297 (National Center for Advancing Translational Sciences (NCATS), 2012)
Out of some 340,000 compounds screened, about 6,200 (1.8%) were called active. Inconclusive results (about 10%) are left out. Calls come from the whole dose curve; as a rule, active = well fitted activation curve with a large enough effect; inconclusive = small, poorly fitted or top-dose-only effect; inactive = no such curve, though single readings can be large or run the other way. The sample as a whole holds a higher share of actives than the screen did.

Experiment: A quantitative high throughput screen for small molecules that induce DNA re-replication in SW480 colon adenocarcinoma cells. For re-replication activation: % of control where 0% means no effect. Note: nearly all actives have a fitted effect of over 55% in size.
Settings: Hoechst DNA content imaging, 48 h; series mostly up to 46.1 µM; re-replication activation: at the top concentration
How it was run: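 DNA re-replication was detected as more nuclei of elevated Hoechst intensity after 48 hr exposure to compound (23 nL pinned per well of 250 cells).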
Potency is the fitted concentration of half-maximal effect.

Structure (SMILES) | re-replication activation | Potency
CCOc1ccc(NC(=O)CSc2nc3ccccc3c(=O)n2Cc2cccs2)cc1 |  | 1.64 µM (active)
Cc1noc(C)c1NC(=O)Nc1ccc2c(c1)C(=O)N([C@H](C)CO)C[C@H](C)[C@@H](CN(C)C(=O)Nc1ccc(C(F)(F)F)cc1)O2 | -53.2% (inactive) | 
Cc1cccc(NC(=O)c2ccc([N+](=O)[O-])o2)c1 |  | 3.66 µM (active)
NC(=O)C1(Nc2ccc(-c3ccccc3)cc2)CCCC1 | 3.19% (inactive) | 
CCOC(=O)C1=CN(Cc2ccc(Br)cc2)S(=O)(=O)NC1C (centres undefined) | -17.8% (inactive) | 
CCC1(C)COC(c2ccc(OC)c(OC)c2)OC1 (centres undefined) | -7.45% (inactive) | 
Cc1cccc(NC(=O)C2CCN(S(=O)(=O)c3cccc4cccnc34)CC2)c1 | 2.9% (inactive) | 
Cc1ccc(S(=O)(=O)/N=C(/Nc2ccc3[nH]c(=O)[nH]c3c2)c2ccccc2)cc1 | -13.2% (inactive) | 
O=C(CNC(=O)c1ccccc1F)OCC(=O)c1c[nH]c2ccccc12 | -0.0394% (inactive) | 
CCNC(=O)c1ccc(OCC(=O)Nc2ccc(F)cc2)c(OC)c1 | -4.04% (inactive) | 
C/C(=N/OC(=O)c1c(-c2c(F)cccc2Cl)noc1C)c1cnccn1 | 2.38% (inactive) | 
COC(=O)c1c(CCl)noc1C(=O)NC(C)C |  | 20.6 µM (active)
Cc1ccsc1C(=O)OCC(=O)NCCc1ccccc1 | 1.54% (inactive) | 
CCNc1nc(NCC)nc(N/N=C/c2ccc(O)c(OC)c2)n1 | -6.79% (inactive) | 
CCOc1ccc(C2C(C(=O)NC)=C(C)Nc3nc4ccccc4n32)cc1OC (centres undefined) | -12.1% (inactive) | 
COc1ccc(OC)c(NC(=O)c2sc3nc(C)cc(C)c3c2N)c1 |  | 9.2 µM (active)
Cc1cccn2c(=O)c3cc(C#N)c(=NC(=O)c4cccnc4)n(CC4CCCO4)c3nc12 (centres undefined) |  | 18.4 µM (active)
CCO[C@@H]1OC(C(N)=O)=C[C@H](c2ccc(Br)cc2)[C@H]1CCCO | 1.27% (inactive) | 
CCCCOc1ccc(C(=O)NCC(=O)OCC(=O)c2c(N)n(C)c(=O)n(C)c2=O)cc1 | -0.586% (inactive) | 
COc1cc(/C=C2\CCCc3c2nc2ccccc2c3C(=O)O)cc(Cl)c1O | -2.95% (inactive) | 
CCN(CC)CCCNC(=O)c1cc2c(=O)[nH]c3ccc(C)cc3c2s1 | -10.2% (inactive) | 
Oc1[nH]c2ccccc2c1N=Nc1c(F)c(F)c(F)c(F)c1F | 4.7% (inactive) | 
Cc1cc(C)n(-c2ccc(C(=O)O)cc2[N+](=O)[O-])n1 | -17% (inactive) | 
COC(=O)CC(CC(=O)OC)n1cccc1 | 0.407% (inactive) | 
CN(C)C(=O)CCc1ccc2c3c([nH]c2c1)[C@]1(CCC2CCCC2)[C@@H](C(=O)N2CCOCC2)C[C@H](CC(=O)NCc2ccco2)C(=O)N1CC3 | 19.7% [at 9.22 µM] (inactive) | 
CCCNC(=O)c1c(N)n(-c2ccc(S(N)(=O)=O)cc2)c2nc3ccccc3nc12 |  | 0.82 µM (active)
N#Cc1c(C(F)(F)F)cc(-c2ccc(Cl)cc2)nc1SCC(=O)O | -7.01% (inactive) | 

Structure (SMILES) | re-replication activation | Potency
O=c1cc(-c2ccccc2)[nH]c2cc(F)ccc12 |  | 0.92 µM (active)
Cc1cc(C)nc(N2CCC(C(=O)Nc3ccc4c(c3)OCCO4)CC2)n1 | 8.19% (inactive) | 
O=c1oc2ccccc2c(=O)c2ccccc12 | -5.45% (inactive) | 
COC(=O)C1=C(C)N(C)C(=S)NC1c1ccccc1 (centres undefined) | 4.94% (inactive) | 
O=C(Nc1ccc(N2CCOCC2)cc1)c1cccc(S(=O)(=O)N2CCOCC2)c1 | 3.61% (inactive) | 
COc1cc(S(=O)(=O)N2CCN(C(=O)C3CC3)CC2)ccc1NC(C)=O | 1.84% (inactive) | 
Nc1ccc2c(c1)C(=Cc1cccnc1)c1ccccc1-2 | 2.27% (inactive) | 
COc1ccc(-c2cn(-c3ccc(OC)cc3)c(=S)[nH]2)cc1 | -2.03% (inactive) | 
O=C1CC(c2ccccc2)C(c2ccccc2)=NN1 (centres undefined) | 0.345% (inactive) | 
O=C(CC1SCCNC1=O)Nc1ccc(Cl)c(Cl)c1 (centres undefined) | -3.76% (inactive) | 
C(#CCN1CCOCC1)CCCN1CCOCC1 | 5.31% (inactive) | 
O=C(CSc1cccc[n+]1[O-])c1ccc(-c2ccccc2)cc1 |  | 2.82 µM (active)
CC(=O)C(CC(=O)N1CCCC1)C(=O)Nc1ccc(Cl)cc1 (centres undefined) | -3.64% (inactive) | 
Oc1ccc(N=Cc2sc3ccccc3c2Cl)cc1 |  | 9.2 µM (active)
COc1ccc(NS(=O)(=O)c2ccc(N3CCOCC3)c(NC(=O)/C=C/C(=O)O)c2)cc1 | 1.18% (inactive) | 
COc1ccccc1C(=O)COC(=O)COc1ccc(C#N)cc1 | -5.36% (inactive) | 
C[C@]12CCC(=O)C=C1C=CC1C2CC[C@@]2(C)C1CC[C@@]21CCC(=O)O1 (some centres undefined) | 1.11% (inactive) | 
O=C(Nc1nnc(Cc2ccccc2)s1)c1cnccn1 | -0.0264% (inactive) | 
Cc1cc(N2CCN(c3ccccc3)CC2)nc(N2CCOCC2)n1 | -2.59% (inactive) | 
CCN(CC)S(=O)(=O)c1ccc(N2CCCC2)c(NC(=O)c2ccc([N+](=O)[O-])o2)c1 |  | 13 µM (active)
COC(=O)[C@]1(Cc2ccccc2)N[C@H](CN(C)S(=O)(=O)c2ccc(OC(F)(F)F)cc2)[C@@H]2C(=O)N(Cc3ccccc3)C(=O)[C@@H]21 | -6.08% (inactive) | 
COCC(C)n1c(SCC(=O)NC2CCCCC2C)nc2ccccc2c1=O (centres undefined) | 3.05% (inactive) | 
COCC(C)n1c(SCc2ccc(C(=O)OC)o2)nc2ccccc2c1=O (centres undefined) |  | 18.4 µM (active)
Cc1cc(NC(=O)CN2C(=O)NC(CC(C)C)C2=O)no1 (centres undefined) | -8.09% (inactive) | 
O=S1(=O)CSCS(=O)(=O)C1 | -1.95% (inactive) | 
CCOC(=O)C1=CN(Cc2ccc(Br)cc2)S(=O)(=O)N(C)C1C (centres undefined) | -0.811% (inactive) | 
CCOC(=O)c1ccccc1NS(=O)(=O)c1c(C)nc2sccn2c1=O | -10.1% (inactive) | 
